Laboratory results from PubChem BioAssay (NCATS).
Results filed as inconclusive are left out. Active and inactive are the calls of the source. Calls come from the whole dose curve; as a rule, active = well fitted curve in the direction sought with a large enough effect; inconclusive = small, poorly fitted or top-dose-only effect, or another doubt; inactive = no such curve, though single readings can be large; an effect the other way counts as inactive or inconclusive.

Legend:
[1] = Cell Viability - H-4-II-E (AID 543); note: % is set by controls: 0 for no effect and ±100 for the full control effect; nearly all actives have a fitted effect of over 35% in size
Summary of the method: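 Rat hepatoma H-4-II-E cells (1500/well) were plated, incubated 5 hr at 37 °C, then exposed to compounds for 40 hr at 37 °C. Cellular ATP was read by CellTiter-Glo luminescence; AC50 came from Hill-equation fits of concentration-response data.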

[2] = Cell Viability - SH-SY5Y (AID 544); details: SH-SY5Y neuroblastoma cell viability; viability change, negative = cytotoxic: at 92.2 µM (top of the series); note: nearly all actives have a fitted effect of over 55% in size
Summary of the method: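 Human neuroblastoma SH-SY5Y cells (1500/well) in complete medium were exposed to compounds for 40 hr at 37 °C; intracellular ATP was then quantified by CellTiter-Glo luminescence after 20 min at room temperature. AC50 came from Hill-equation concentration-response fits.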

[3] = Cell Viability - Renal Proximal Tubule (AID 545); note: nearly all actives have a fitted effect of over 40% in size
Summary of the method: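 Rat renal proximal tubule primary cells, 1000/well, exposed to compounds for 40 hr at 37 °C in complete medium; cellular ATP read by CellTiter-Glo luminescence. AC50 from concentration-response fitted with standard Hill equation.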

[4] = Cell Viability - Mesenchymal (AID 546);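 note: cells exposed to compound for 40 hours before reading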
Summary of the method: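 AC50 values reflect the drop in intracellular ATP in a human kidney mesenchymal line derived from normal glomeruli. Treatment lasts 40 hr at 37 °C in complete medium, and the signal comes from CellTiter-Glo luminescence.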

[5] = Cellular Toxicity (caspase-3) HepG2 (AID 654);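 note: cells exposed to compound for 16 hours before reading; 0% = DMSO alone and 100% = caspase signal from 100 µM tamoxifen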
Summary of the method: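 HepG2 cells (1500/well) in complete medium were treated with compounds for 16 hr at 37 °C. Caspase-3/7 activity was then read as luminescence from peptide-aminoluciferin cleavage. AC50 came from Hill fits, normalized to DMSO and 100 uM tamoxifen.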

[6] = Cellular Toxicity (caspase-3) Jurkat (AID 655); details: Jurkat caspase-3 activation, luminescence; caspase-3 activation: at 92.2 µM (top of the series), DMSO = 0%, tamoxifen = 100%;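 note: cells exposed to compound for 16 h at 37 °C before reading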
Summary of the method: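 Jurkat cells (5000/well) in complete medium exposed 16 h at 37 C; caspase-3/7 activity read by Caspase-Glo luminescence after 20 min at room temperature. Normalized to DMSO and 100 uM tamoxifen; AC50 from Hill fits.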

[7] = Cellular Toxicity (caspase-3) HUV-EC-C (AID 656)
Summary of the method: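 HUV-EC-C cells (1000/well) in complete medium, compound-treated 16 h at 37 °C; caspase-3/7 activity read by Caspase-Glo 3/7 luminescence. Normalized to DMSO (basal) and 100 uM tamoxifen (100%); AC50 from Hill-equation concentration-response fits.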

[8] = Cellular Toxicity (caspase-3) SHSY5Y (AID 657)
Summary of the method: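 SH-SY5Y human neuroblastoma cells, 1500/well, exposed to compound for 16 hours at 37 °C in complete medium. Caspase-3/7 activity read by Caspase-Glo luminescence after 1 hr at room temperature, normalized to DMSO and 10 uM staurosporine; AC50 from Hill fit.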

[9] = Cellular Toxicity (caspase-3) BJ (AID 658);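 note: 0% = DMSO basal and 100% = 10 µM staurosporine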
Summary of the method: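 Readout: Caspase-Glo 3/7 luminescence increase in BJ cells after 16 hr treatment at 37 °C. Staurosporine and tamoxifen served as positive controls; AC50 values came from Hill modelling of data normalized to DMSO and 10 uM staurosporine.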

[10] = Cellular Toxicity (caspase-3) MRC-5 (AID 659);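 note: 0% = DMSO basal and 100% = 10 µM staurosporine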
Summary of the method: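 Concentration-dependent caspase 3/7 activation is measured in human normal lung fibroblasts (MRC-5) following 16-hour treatment. AC50 values come from standard Hill-equation modeling of luminescence normalized to DMSO and 10 uM staurosporine.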

O=C1CCC(=O)O1
inactive: Potency [1] | Potency [2] | Potency [3] | Potency [4] | Potency [5] | caspase-3 activation [6] 1.09% | outcome [7] | outcome [8] | outcome [9] | outcome [10]

CC(C)N(C)C
inactive: Potency [1] | Potency [2] | Potency [3] | Potency [4] | Potency [5] | caspase-3 activation [6] -0.157% | outcome [7] | outcome [8] | outcome [9] | outcome [10]

CC/C(C)=N/O
inactive: Potency [1] | Potency [2] | Potency [3] | Potency [4] | Potency [5] | caspase-3 activation [6] -0.144% | outcome [7] | outcome [8] | outcome [9] | outcome [10]

CC(C)N=C=NC(C)C
inactive: Potency [1] | Potency [2] | Potency [3] | Potency [4] | Potency [5] | caspase-3 activation [6] 2.33% | outcome [7] | outcome [8] | outcome [9] | outcome [10]

Clc1cc(Cl)cc(Cl)c1
inactive: Potency [1] | Potency [2] | Potency [3] | Potency [4] | Potency [5] | caspase-3 activation [6] 0.897% | outcome [7] | outcome [8] | outcome [9] | outcome [10]

CC(C)CO
inactive: Potency [1] | Potency [2] | Potency [3] | Potency [4] | Potency [5] | caspase-3 activation [6] -0.38% | outcome [7] | outcome [8] | outcome [9] | outcome [10]

CC(C=O)Cc1ccc(C(C)(C)C)cc1 (stereo not given)
inactive: Potency [1] | Potency [2] | Potency [3] | Potency [4] | Potency [5] | caspase-3 activation [6] 2.85% | outcome [7] | outcome [8] | outcome [9] | outcome [10]

CCOC(=O)C(C)C(C)=O (stereo not given)
inactive: Potency [1] | Potency [2] | Potency [3] | Potency [4] | Potency [5] | caspase-3 activation [6] 3.08% | outcome [7] | outcome [8] | outcome [9] | outcome [10]

C1CCCC1
inactive: Potency [1] | Potency [2] | Potency [3] | Potency [4] | Potency [5] | caspase-3 activation [6] -0.234% | outcome [7] | outcome [8] | outcome [9] | outcome [10]

Cc1ccc(C(C)(C)C)cc1
inactive: Potency [1] | Potency [2] | Potency [3] | Potency [4] | Potency [5] | caspase-3 activation [6] 1.39% | outcome [7] | outcome [8] | outcome [9] | outcome [10]

Clc1ccccn1
inactive: Potency [1] | Potency [2] | Potency [3] | Potency [4] | Potency [5] | caspase-3 activation [6] -1.1% | outcome [7] | outcome [8] | outcome [9] | outcome [10]

CCCC(Cl)CCCC(Cl)CCC(Cl)CCC(Cl)CCC(Cl)CCCC(Cl)CCC (stereo not given)
inactive: Potency [1] | Potency [2] | Potency [3] | Potency [4] | Potency [5] | caspase-3 activation [6] -0.794% | outcome [7] | outcome [8] | outcome [9] | outcome [10]

Cc1ccc2cccnc2c1
inactive: Potency [1] | Potency [2] | Potency [3] | Potency [4] | Potency [5] | caspase-3 activation [6] -0.667% | outcome [7] | outcome [8] | outcome [9] | outcome [10]

Cc1ccc(N(C)C)cc1
inactive: Potency [1] | Potency [2] | Potency [3] | Potency [4] | Potency [5] | caspase-3 activation [6] 2.02% | outcome [7] | outcome [8] | outcome [9] | outcome [10]

ICCc1ccccc1
inactive: Potency [1] | Potency [3] | Potency [4] | Potency [5] | caspase-3 activation [6] 0.274% | outcome [7] | outcome [8] | outcome [9] | outcome [10]
active: viability change, negative = cytotoxic [2] -96.6%

Fc1ccccc1
inactive: Potency [1] | Potency [2] | Potency [3] | Potency [4] | Potency [5] | caspase-3 activation [6] 0.771% | outcome [7] | outcome [8] | outcome [9] | outcome [10]

Nc1nc2ccccc2[nH]1
inactive: Potency [1] | Potency [2] | Potency [3] | Potency [4] | Potency [5] | caspase-3 activation [6] 10.5% | outcome [7] | outcome [8] | outcome [9] | outcome [10]

CC(C)=CCl
inactive: Potency [1] | Potency [2] | Potency [3] | Potency [4] | Potency [5] | caspase-3 activation [6] -0.417% | outcome [7] | outcome [8] | outcome [9] | outcome [10]

CCCCN(CCO)CCCC
inactive: Potency [1] | Potency [2] | Potency [3] | Potency [4] | Potency [5] | caspase-3 activation [6] -0.474% | outcome [7] | outcome [8] | outcome [9] | outcome [10]

O=C1CCCCC1
inactive: Potency [1] | Potency [2] | Potency [3] | Potency [4] | Potency [5] | caspase-3 activation [6] 1% | outcome [7] | outcome [8] | outcome [9] | outcome [10]

CCCCC(CC)COCC1CO1 (stereo not given)
inactive: Potency [1] | Potency [2] | Potency [3] | Potency [4] | Potency [5] | caspase-3 activation [6] -3.18% | outcome [7] | outcome [8] | outcome [9] | outcome [10]

CCCCOCCOCCSC#N
inactive: Potency [1] | Potency [2] | Potency [3] | Potency [4] | Potency [5] | caspase-3 activation [6] 1.11% | outcome [7] | outcome [8] | outcome [9] | outcome [10]

BrC(Br)C(Br)Br
inactive: Potency [1] | Potency [2] | Potency [3] | Potency [4] | Potency [5] | caspase-3 activation [6] 0.993% | outcome [7] | outcome [8] | outcome [9] | outcome [10]

O=C(O)CCSSCCC(=O)O
inactive: Potency [1] | Potency [2] | Potency [3] | Potency [4] | Potency [5] | caspase-3 activation [6] 0.0924% | outcome [7] | outcome [8] | outcome [9] | outcome [10]

CC(C)c1ccccc1
inactive: Potency [1] | Potency [2] | Potency [3] | Potency [4] | Potency [5] | caspase-3 activation [6] -0.787% | outcome [7] | outcome [8] | outcome [9] | outcome [10]

O=C(O)c1ccc(CO)o1
inactive: Potency [1] | Potency [2] | Potency [3] | Potency [4] | Potency [5] | caspase-3 activation [6] 1.29% | outcome [7] | outcome [8] | outcome [9] | outcome [10]
